High-throughput results as filed in PubChem.
Hits are enriched below; roughly 21% of the tested compounds scored in any of these assays.
HCMV antiviral = inhibitors of human cytomegalovirus; HFF cells, HCMV-luciferase reporter, 72 h; stronger effect = lower value; activity change, negative = inhibition, % at 57.5 µM; 410,000 tested, 4.5% active; AID 1259415; in the data active = activity change below about -60%; inconclusive = no clear call, values can overlap the other calls; inactive = above about -39%
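Screen run at 2 compound doses on HFFs infected with reporter HCMV, MOI 1 PFU/cell. Luciferase activity from cell lysates at 72 h post infection gave inhibition relative to buffer-only and Salinomycin wells.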
Pf growth 48h = inhibits P. falciparum growth in the first generation, 48 h; P. falciparum luciferase growth in erythrocytes, 48 h; Potency, µM (top dose mostly 28.7 µM), most hits filed as inhibitors; 310,000 tested, 5.9% active; AID 504832
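Read-out is firefly luciferase luminescence from an integrated reporter in P. falciparum, so falling signal marks reduced parasite growth. Infected erythrocytes were at 2% hematocrit and 0.1% parasitemia (final) in Albumax-supplemented RPMI 1640.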
CHX counter = counter-screen hit for Shiga toxin inhibitors, cycloheximide. max response, %. cell reporter, cycloheximide protein synthesis inhibition counterscreen. 300,000 tested, 12% active; in the data active = max response mostly above about 13%, no sharp cut-off; inactive = mostly below about 14%; note: read at 38.3 µM for the half of the compounds with a filed dose
Shiga toxin inh = blocks Shiga toxin action in Vero cells; Vero cells, Shiga toxin protein synthesis inhibition reporter; inhibition, % at 38.7 µM; 290,000 tested, 9.2% active; AID 2315; in the data active = inhibition mostly above about 28%, no sharp cut-off; inactive = mostly below about 43%
HCV inh = blocks hepatitis C virus; Huh7.5.1 HCVcc-Cre infection, luciferase reporter, 44 h; Potency, µM (titrated, usually from 41.8 µM), usual class: inhibitors; 340,000 tested, 3.4% active
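Reporter virus HCVcc-Cre (~0.5 moi) infects cells exposed to compound; seeding density 1,000 cells/well with 4 h settling beforehand. Luminescence, 15 sec read, taken 44 h post-infection following a 15 min RT substrate incubation.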
Pf growth 96h = P. falciparum growth inhibition at 96 hour, primary screen for plastid delayed-death inhibitors. P. falciparum luciferase reporter growth, 96 h. Potency, µM (top dose mostly 28.7 µM), hits mostly inhibitors. 320,000 tested, 6.9% active. AID 504834
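Two-generation exposure (96 h) targets delayed-death phenotype. Reporter parasites carrying integrated firefly luciferase, in red cells at 2% hematocrit and 0.05% parasitemia final, kept at 37 C, 5% CO2; luminescence loss indicates inhibition.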
A number is an active result; - = inactive; ? = inconclusive; . = no result shown; [ ] = remark or other dose. Unless noted, calls come from the whole dose curve; as a rule, active = well fitted inhibition curve with a large enough effect; inconclusive = small, poorly fitted or top-dose-only effect, or another doubt; inactive = no such curve, though single readings can be large or run the other way.

SMILES	HCMV antiviral	Pf growth 48h	CHX counter	Shiga toxin inh	HCV inh	Pf growth 96h
Nc1ccc(C(=O)N/N=C2\CCCc3c2[nH]c2ccccc32)cc1	-	?	24.9	-	?	?
COc1ccc(NC(=O)C2CCN(C(=O)[C@@H]3Cc4ccccc4CN3)CC2)cc1	-	-	33	-	-	-
O=[N+]([O-])c1cccc(-c2ccc(/C=N/NC(=S)NCc3ccco3)o2)c1	-	?	-	-	?	-
CCN(c1ccccc1)S(=O)(=O)c1ccc(Cl)c(NC(=O)CSc2nncn2C)c1	?	?	-	-	-	8.28µM
COC(=O)CSc1nc(-c2ccccc2)cc(-c2ccco2)c1C#N	-	-	41.0	83.3	?	?
O=C(COC(=O)CNC(=O)c1ccccc1F)Nc1ncc(Cl)cc1Cl	-	-	.	.	-	-
CN(C)CC1CCCCC1C1(O)c2ccccc2CSc2sccc21 (configuration not stated)	-	9.28µM	-	-	?	?
COc1cc(OC)c(C(=O)OCC(=O)Nc2nnc(-c3ccccc3)o2)cc1OC	-	-	.	.	-	-
CCc1cccc(-n2nnc(-c3nsc(NC(=O)c4cccs4)n3)c2C)c1	-	.	.	.	.	.
CCc1ccc(N2C(=O)CN(Cc3sccc3C)C2=S)cc1	-	-	21	51	-	?
Cc1nn(C(C)C)c(C)c1CN1CCCC(C(=O)c2cccc(OC(C)C)c2)C1 (configuration not stated)	-	?	-	-	?	12µM
CC1CCCCN1CCCNC(=O)C1CCN(c2nc3ccccc3o2)CC1 (configuration not stated)	-	-	-	-	?	-
C=C[C@@H]1c2ccccc2N(S(=O)(=O)c2ccc(C)cc2)[C@H](c2ccc(OC(C)=O)cc2)C1(C#N)C#N	?	3.7µM	.	.	?	?
CN1/C(=C/c2cc[n+](C)c3ccccc23)C=Cc2ccccc21	.	?	-	-	?	-
N#Cc1cccc(C(c2nnnn2C2CCCC2)N2CCCCCC2)c1 (configuration not stated)	-	?	-	-	?	11.7µM
O=C(NCCn1cc(SCc2ccc(F)cc2)c2ccccc21)c1cccs1	-	.	.	.	.	.
CCCCOCc1cc(CN2CCN(c3cccc(Cl)c3)CC2)c(O)c2ncccc12	-100.1	.	.	.	.	.
COc1ccccc1NC(=O)C1=C(C)Nc2c(C(=O)Nc3ccc(C)cc3)cnn2C1c1cccc(OC)c1OC (configuration not stated)	-	.	.	.	.	.
NC(=O)C1CC(=O)N(c2ccc(OCC(=O)N3CCCC3)cc2)C1 (configuration not stated)	?	.	.	.	-	.
COC(=O)c1ccc(C)c(NC(=O)CCn2[nH]c(=O)ccc2=O)c1	-	.	.	.	-	.
CCOc1ccc(C(=O)CCC(=O)NNC(=O)CCN2CCN(c3ccccc3)CC2)cc1	-	.	.	.	-	.
CC(C)(C)OC(=O)C[C@@H]1C/C=C\C[C@@H](CC(=O)NCCO)C(=O)N2CCC[C@H]2COC1=O	-	.	.	.	-	.
O=C(CCC1N=C2c3ccccc3N=C(SCc3ccc(F)cc3)N2C1=O)NCc1ccc(F)cc1 (configuration not stated)	-	.	.	.	.	.
COc1ccc(CCNC(=O)C2CCN(c3ncnc4c3nc3n4CCCCC3)CC2)c(OC)c1	-	.	.	.	.	.
COc1ccccc1Nc1sc(C(=O)c2ccc(C)cc2C)c(N)c1S(=O)(=O)c1ccccc1	-	.	.	.	.	.
SMILES	HCMV antiviral	Pf growth 48h	CHX counter	Shiga toxin inh	HCV inh	Pf growth 96h
Cc1ccc(CNC(=O)CSc2c3c(nc4cc(Cl)ccc24)CCCC3)o1	-	14.7µM	-	-	4.47µM	-
CSCC[C@H](NC(=O)OC(C)(C)C)c1nnc(SCC(=O)Nc2c(C)cccc2C)o1	?	.	-	-	-	?
COc1ccccc1-c1ccc(SCC(=O)NC2CCCCC2)nn1	-	?	-	-	.	-
CCOC(=O)C(CC)n1cnc2c(nnn2-c2ccc(OC)cc2)c1=O (configuration not stated)	-	-	-	-	-	-
CCc1cc2c(cc3c(=O)n(CC(=O)NCc4cc(Br)ccc4OC)ncn32)s1	-	.	.	.	.	.
O=S1(=O)CCO[C@H]2Cc3ccccc3[C@H]2N1Cc1ccccc1Br	-	-	-	-	?	17µM
Cc1ccccc1C(=O)NNC(=O)c1cccn1C	-	-	.	.	-	-
CCn1nc(C)c(CN2CCCC(C(=O)c3cccc(OC(C)C)c3)C2)c1C (configuration not stated)	?	-	-	-	8.9µM	-
CC1(C)CC(=O)C2=C(C1)NC(SCC(N)=O)=C(C#N)C21CCCCC1	-	?	-	-	-	0.17µM
